Results: the supplement of paper PMC10849652
The full data set covers some 7,900 targets. This sample favours those with a hit. About 0.6% of all pairs of compound and target were hits.

Assays:
Experiment in all cases: log2 fold change, soluble protein after heating vs DMSO (PISA); higher = thermal stabilisation; K562 cells, 10 uM, 30 min; active = over 0.2 and 3.5 SD of the protein, either way, in both replicates (recomputed)
[1] = compound: CC1=C(C=C(C=C1)NC(=O)C2=CC(=CC=C2)C(C)(C)C#N)NC3=CC4=C(C=C3)N=CN(C4=O)C
Procedure, shortened: (§1)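 Values are thermal stability changes relative to control samples and are taken from duplicates. They are stated as log2 fold changes. Before quantification by TMTpro 16plex LC-MS/MS with equalised channel sums, K562 cells at 2×10^6 cells/mL were treated with 10 μM compound for 30 min, heated in aliquots for 3 min across 48°C-58°C, pooled, extracted in PBS with 0.5% NP-40 at 4°C, and centrifuged at 21,000xg for 90 min to give the soluble supernatant.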

[2] = compound: CC1=C(C=C(C=C1)NC(=O)C2=CC(=CC=C2)N(C)C)NC(=O)C3=CC=C(C=C3)O
Procedure, shortened: as §1

[3] = compound: CC1=CC=C(C=C1)SC2=C3C=C(SC3=CN=C2)C(=O)N
Procedure, shortened: as §1

[4] = compound: CC1=NC(=CC=C1)C2=C(N=C(N2)C(C)(C)C)C3=CC4=NC=CN=C4C=C3
Procedure, shortened: as §1

[5] = compound: CCCCN(Cc1ccc(C(=O)NO)cc1)C(=O)Nc1ccccc1 [Nexturastat A]
Procedure, shortened: as §1

[6] = compound: CCCS(=O)(=O)Nc1ccc(F)c(C(=O)c2c[nH]c3ncc(-c4ccc(Cl)cc4)cc23)c1F [vemurafenib]
Procedure, shortened: as §1

[7] = compound: CCCS(=O)(=O)Nc1ccc(F)c(C(=O)c2c[nH]c3ncc(Cl)cc23)c1F
Procedure, shortened: as §1

[8] = compound: CCCc1cc(C)[nH]c(=O)c1CNC(=O)c1cc(-c2ccnc(N3CCN(C)CC3)c2)cc2c1cnn2C(C)C
Procedure, shortened: as §1

[9] = compound: CCN(CC)Cc1ccc2cc(COC(=O)Nc3ccc(C(=O)NO)cc3)ccc2c1 [givinostat]
Procedure, shortened: as §1

[10] = compound: CCN(CCCOc1ccc2c(Nc3cc(CC(=O)Nc4cccc(F)c4)[nH]n3)ncnc2c1)CCOP(=O)(O)O [barasertib]
Procedure, shortened: as §1

[11] = compound: CC[C@@H]1C(=O)N(C)c2cnc(Nc3ccc(C(=O)NC4CCN(C)CC4)cc3OC)nc2N1C1CCCC1
Procedure, shortened: as §1

[12] = compound: CC[C@@H]1C(=O)N(C)c2cnc(Nc3ccc(C(=O)N[C@H]4CC[C@H](N5CCN(CC6CC6)CC5)CC4)cc3OC)nc2N1C(C)C [volasertib]
Procedure, shortened: as §1

[13] = compound: CC[C@H](C)N1C=C(C2=C(C=C(C=C21)C3=CN=C(C=C3)N4CCNCC4)C(=O)NCC5=C(C=C(NC5=O)C)C)C
Procedure, shortened: as §1

[14] = compound: CC[C@H](C)[C@@H](C(=O)N[C@@H]([C@@H](C)O)C(=O)N[C@@H](CC(C)C)C(=O)[C@]1(CO1)C)NC(=O)[C@H]([C@@H](C)CC)N(C)C(=O)C [epoxomicin]
Procedure, shortened: as §1

[15] = compound: CCn1c(C(=O)N(C2CC2)C2CC2)cc2c3c(ncn3C)c(Nc3cc(C)n(C)n3)nc21
Procedure, shortened: as §1

[16] = compound: CCn1cc(-c2ccnc3[nH]c(-c4cccc(CN(C)C)c4)cc23)c(-c2ccc(NC(=O)N(C)C)cc2)n1
Procedure, shortened: as §1

[17] = compound: CN(C)CC(=O)Nc1ccc2[nH]c(=O)c3ccccc3c2c1
Procedure, shortened: as §1

[18] = compound: CN(CCOC1=CC=C(C=C1)C[C@H]2C(=O)NC(=O)S2)C3=CC=CC=N3 (racemic) [rosiglitazone]
Procedure, shortened: as §1

[19] = compound: CN1C2=C(C3=C1C(=O)N(N=C3)CC4=CC(=CC=C4)N)SC(=C2)S(=O)C
Procedure, shortened: as §1

[20] = compound: CN1CCC(CNc2ccc3ncc(-c4cccc(OC(F)(F)F)c4)n3n2)CC1
Procedure, shortened: as §1

Measured: log2 fold change

DCTPP1 (UniProt Q9H773)
Chain of UniProt Q9H773 (Q9H773 whole entry, looked up): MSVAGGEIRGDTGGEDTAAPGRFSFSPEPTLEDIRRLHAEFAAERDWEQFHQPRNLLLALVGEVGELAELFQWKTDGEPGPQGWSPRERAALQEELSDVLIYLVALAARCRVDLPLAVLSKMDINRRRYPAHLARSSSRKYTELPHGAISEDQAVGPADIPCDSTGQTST
inactive: [1] 0.003 | [2] -0.078 | [3] 0.009 | [4] 0.008 | [5] 0.067 | [6] 0.126 | [7] -0.043 | [8] -0.009 | [9] -0.019 | [10] 0.059 | [11] 0.007 | [12] -0.016 | [13] -0.059 | [14] 0.062 | [15] -0.012 | [16] -0.032 | [17] -0.012 | [18] 0.012 | [19] -0.048 | [20] 0.201

DNAJC7 (UniProt Q99615)
Chain of UniProt Q99615 (Q99615 whole entry, looked up): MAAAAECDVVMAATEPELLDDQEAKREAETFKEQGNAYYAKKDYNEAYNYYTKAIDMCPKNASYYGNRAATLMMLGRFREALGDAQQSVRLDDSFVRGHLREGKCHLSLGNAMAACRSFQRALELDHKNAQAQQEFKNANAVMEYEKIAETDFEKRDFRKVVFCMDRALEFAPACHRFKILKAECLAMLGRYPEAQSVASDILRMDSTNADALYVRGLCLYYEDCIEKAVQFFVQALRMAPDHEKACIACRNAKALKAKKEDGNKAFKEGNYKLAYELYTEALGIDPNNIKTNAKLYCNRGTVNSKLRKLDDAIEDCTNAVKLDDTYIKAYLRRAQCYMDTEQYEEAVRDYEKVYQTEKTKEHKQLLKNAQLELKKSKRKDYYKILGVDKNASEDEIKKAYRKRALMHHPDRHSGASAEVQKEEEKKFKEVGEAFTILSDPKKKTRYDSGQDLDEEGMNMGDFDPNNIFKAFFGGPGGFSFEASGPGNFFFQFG
inactive: [1] -0.006 | [2] -0.037 | [3] 0.029 | [4] 0.042 | [5] -0.01 | [6] 0.029 | [7] 0.098 | [8] 0.02 | [9] 0.032 | [10] 0.064 | [11] -0.079 | [13] 0.104 | [14] 0.073 | [15] -0.014 | [16] -0.025 | [17] 0.014 | [18] 0.017 | [19] -0.052 | [20] -0.142
active: [12] -0.266

DDX39A (UniProt O00148)
Chain of UniProt O00148 (O00148 whole entry, looked up): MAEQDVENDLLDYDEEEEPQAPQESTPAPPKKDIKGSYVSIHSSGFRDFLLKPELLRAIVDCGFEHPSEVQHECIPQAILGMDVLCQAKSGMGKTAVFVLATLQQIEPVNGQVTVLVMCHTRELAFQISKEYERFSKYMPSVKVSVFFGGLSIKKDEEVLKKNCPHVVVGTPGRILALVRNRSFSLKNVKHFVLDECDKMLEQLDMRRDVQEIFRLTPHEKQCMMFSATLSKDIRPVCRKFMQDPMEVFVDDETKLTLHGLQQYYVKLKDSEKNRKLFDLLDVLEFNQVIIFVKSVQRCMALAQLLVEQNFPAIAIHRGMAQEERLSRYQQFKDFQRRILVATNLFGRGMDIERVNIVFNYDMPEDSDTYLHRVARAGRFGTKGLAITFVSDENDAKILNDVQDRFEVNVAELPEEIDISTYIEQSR
inactive: [1] -0.018 | [2] -0.016 | [3] 0.02 | [4] 0.027 | [5] 0.015 | [6] 0.004 | [7] 0.017 | [8] 0.074 | [9] 0.076 | [10] 0.035 | [11] 0.037 | [12] -0.104 | [13] 0.034 | [14] -0.096 | [15] -0.037 | [16] -0.123 | [17] -0.002 | [18] 0.018 | [19] 0.038 | [20] -0.016

ELOC (UniProt Q15369)
Chain of UniProt Q15369 (Q15369 whole entry, looked up): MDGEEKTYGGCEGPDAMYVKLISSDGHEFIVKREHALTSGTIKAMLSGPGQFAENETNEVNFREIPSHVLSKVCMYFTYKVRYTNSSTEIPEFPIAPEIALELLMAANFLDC
inactive: [1] 0.016 | [2] -0.034 | [3] 0.008 | [4] 0.001 | [5] -0.027 | [6] 0.017 | [7] 0.031 | [8] 0 | [9] -0.035 | [10] 0.026 | [11] -0.009 | [12] -0.016 | [13] 0.042 | [14] 0.028 | [15] 0.006 | [16] -0.087 | [17] 0.108 | [18] 0.011 | [19] -0.033 | [20] -0.014

DUS2 (UniProt Q9NX74)
inactive: [1] -0.028 | [2] -0.022 | [3] -0.022 | [4] 0.04 | [5] -0.015 | [6] -0.004 | [7] 0.099 | [8] 0.039 | [9] 0.062 | [10] -0.062 | [11] -0.052 | [12] -0.242 | [13] 0.037 | [14] 0.059 | [15] -0.059 | [16] -0.029 | [17] 0.055 | [18] 0.063 | [19] 0.115 | [20] -0.02

DBT (UniProt P11182)
inactive: [1] 0.001 | [2] -0.017 | [3] 0.01 | [4] -0.015 | [5] 0.024 | [6] -0.011 | [7] 0.015 | [8] -0.042 | [9] 0.005 | [10] -0.033 | [11] 0.068 | [12] 0.009 | [13] -0.01 | [14] -0.022 | [15] -0.018 | [16] -0.001 | [17] -0.14 | [18] -0.025 | [19] 0.015 | [20] 0.045

FAM207A (UniProt Q9NSI2)
Chain of UniProt Q9NSI2 (Q9NSI2 whole entry, looked up): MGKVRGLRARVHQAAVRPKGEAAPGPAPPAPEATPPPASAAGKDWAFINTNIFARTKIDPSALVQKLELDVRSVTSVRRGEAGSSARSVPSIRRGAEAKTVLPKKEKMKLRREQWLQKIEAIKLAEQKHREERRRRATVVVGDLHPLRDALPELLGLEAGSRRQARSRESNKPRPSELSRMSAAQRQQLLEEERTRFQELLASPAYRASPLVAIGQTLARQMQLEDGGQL
active: [20] 0.418
inactive: [1] -0.086 | [2] 0.11 | [3] -0.006 | [4] 0.024 | [5] -0.047 | [6] 0.038 | [7] -0.006 | [8] 0.44 | [9] 0.148 | [10] -0.036 | [11] -0.085 | [12] -0.165 | [13] 0.044 | [14] -0.024 | [15] 0.025 | [16] 0.023 | [17] 0.05 | [18] 0.146 | [19] 0.168

DDOST (UniProt P39656)
Chain of UniProt P39656 (P39656 whole entry, looked up): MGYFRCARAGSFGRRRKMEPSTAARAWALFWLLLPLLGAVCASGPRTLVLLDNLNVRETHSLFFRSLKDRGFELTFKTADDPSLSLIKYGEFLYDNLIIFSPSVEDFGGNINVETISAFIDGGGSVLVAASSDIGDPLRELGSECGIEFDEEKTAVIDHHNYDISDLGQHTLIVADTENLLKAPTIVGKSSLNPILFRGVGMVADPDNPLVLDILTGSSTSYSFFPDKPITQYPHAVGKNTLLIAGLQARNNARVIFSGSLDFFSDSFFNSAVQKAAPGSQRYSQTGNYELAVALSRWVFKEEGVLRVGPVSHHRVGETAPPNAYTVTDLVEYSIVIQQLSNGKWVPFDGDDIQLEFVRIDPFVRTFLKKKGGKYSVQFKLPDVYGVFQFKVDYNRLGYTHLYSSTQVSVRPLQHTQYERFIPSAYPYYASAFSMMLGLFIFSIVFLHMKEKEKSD
inactive: [1] 0.03 | [2] -0.013 | [3] -0.031 | [4] 0.016 | [5] -0.01 | [6] 0.003 | [7] -0.006 | [8] -0.001 | [9] 0.006 | [10] 0.008 | [11] 0.006 | [12] -0.102 | [13] -0.014 | [14] -0.014 | [15] 0.015 | [16] 0.052 | [17] -0.031 | [18] -0.007 | [19] 0.019 | [20] 0.089

EIF2S3 (UniProt P41091)
inactive: [1] 0.02 | [2] 0 | [3] -0.006 | [4] -0.032 | [5] 0.102 | [6] -0.029 | [7] 0.007 | [8] 0.05 | [9] 0.028 | [10] -0.033 | [11] 0.076 | [12] 0.073 | [13] 0.026 | [14] -0.144 | [15] 0.009 | [16] 0.055 | [17] -0.034 | [18] -0.02 | [19] 0.068 | [20] 0.049

DHFR (UniProt P00374)
Chain of UniProt P00374 (P00374 whole entry, looked up): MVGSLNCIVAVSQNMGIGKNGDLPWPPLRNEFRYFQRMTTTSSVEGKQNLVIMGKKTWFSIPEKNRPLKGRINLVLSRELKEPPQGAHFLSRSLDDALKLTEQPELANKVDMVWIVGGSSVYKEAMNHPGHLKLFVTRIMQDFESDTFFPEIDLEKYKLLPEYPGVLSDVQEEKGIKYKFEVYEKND
active: [20] 1.64
inactive: [1] -0.069 | [2] 0.003 | [3] -0.086 | [4] -0.074 | [5] 0.232 | [6] 0.044 | [7] 0.001 | [8] 0.17 | [9] 0.162 | [10] 0.068 | [11] 0.002 | [12] -0.11 | [13] 0.088 | [14] -0.013 | [15] -0.101 | [16] -0.077 | [17] 0.091 | [18] 0.046 | [19] 0.113

DHX40 (UniProt Q8IX18)
Chain of UniProt Q8IX18 (Q8IX18 whole entry, looked up): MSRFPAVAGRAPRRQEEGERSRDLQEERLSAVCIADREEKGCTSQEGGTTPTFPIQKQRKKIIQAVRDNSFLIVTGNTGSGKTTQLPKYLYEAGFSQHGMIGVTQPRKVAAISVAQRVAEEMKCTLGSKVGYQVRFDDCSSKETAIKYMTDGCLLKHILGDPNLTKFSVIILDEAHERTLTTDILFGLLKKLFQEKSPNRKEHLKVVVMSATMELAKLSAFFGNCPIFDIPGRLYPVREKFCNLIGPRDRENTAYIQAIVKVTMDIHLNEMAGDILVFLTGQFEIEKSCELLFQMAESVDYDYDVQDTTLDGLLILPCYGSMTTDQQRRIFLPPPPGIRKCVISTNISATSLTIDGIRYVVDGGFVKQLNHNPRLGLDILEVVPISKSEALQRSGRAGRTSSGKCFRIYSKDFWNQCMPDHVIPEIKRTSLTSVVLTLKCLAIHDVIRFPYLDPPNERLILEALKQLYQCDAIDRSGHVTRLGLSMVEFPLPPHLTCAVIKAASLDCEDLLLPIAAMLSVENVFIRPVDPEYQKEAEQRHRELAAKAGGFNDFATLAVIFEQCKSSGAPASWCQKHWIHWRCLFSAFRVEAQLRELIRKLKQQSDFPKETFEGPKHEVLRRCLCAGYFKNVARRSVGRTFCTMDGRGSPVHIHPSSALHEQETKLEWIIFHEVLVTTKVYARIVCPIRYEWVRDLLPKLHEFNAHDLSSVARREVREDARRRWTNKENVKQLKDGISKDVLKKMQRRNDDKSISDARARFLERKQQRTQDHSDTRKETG
inactive: [1] 0.105 | [2] -0.047 | [3] 0.02 | [4] -0.027 | [5] 0.12 | [6] 0 | [7] 0.043 | [8] 0.025 | [9] 0.087 | [10] -0.002 | [11] -0.006 | [12] -0.236 | [13] 0.188 | [14] -0.037 | [15] -0.074 | [16] -0.013 | [17] 0.026 | [18] 0.166 | [19] -0.076 | [20] -0.029

DCAF16 (UniProt Q9NXF7)
Chain of UniProt Q9NXF7 (Q9NXF7 whole entry, looked up): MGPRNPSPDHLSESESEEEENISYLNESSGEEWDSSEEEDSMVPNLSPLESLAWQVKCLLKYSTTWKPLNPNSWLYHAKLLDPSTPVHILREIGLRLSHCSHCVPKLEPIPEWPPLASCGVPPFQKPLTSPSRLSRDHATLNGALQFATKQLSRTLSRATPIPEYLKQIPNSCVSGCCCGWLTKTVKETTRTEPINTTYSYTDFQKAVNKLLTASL
inactive: [1] -0.036 | [2] -0.013 | [3] 0.059 | [4] -0.015 | [5] 0.063 | [6] 0.151 | [7] 0.185 | [8] 0.042 | [9] -0.016 | [10] 0.024 | [11] -0.164 | [13] 0.06 | [14] 0.032 | [15] -0.026 | [16] -0.205 | [17] 0.073 | [18] 0.055 | [19] -0.052 | [20] 0.03
active: [12] -0.532

EHBP1L1 (UniProt Q8N3D4)
Chain of UniProt Q8N3D4 (Q8N3D4 whole entry, looked up): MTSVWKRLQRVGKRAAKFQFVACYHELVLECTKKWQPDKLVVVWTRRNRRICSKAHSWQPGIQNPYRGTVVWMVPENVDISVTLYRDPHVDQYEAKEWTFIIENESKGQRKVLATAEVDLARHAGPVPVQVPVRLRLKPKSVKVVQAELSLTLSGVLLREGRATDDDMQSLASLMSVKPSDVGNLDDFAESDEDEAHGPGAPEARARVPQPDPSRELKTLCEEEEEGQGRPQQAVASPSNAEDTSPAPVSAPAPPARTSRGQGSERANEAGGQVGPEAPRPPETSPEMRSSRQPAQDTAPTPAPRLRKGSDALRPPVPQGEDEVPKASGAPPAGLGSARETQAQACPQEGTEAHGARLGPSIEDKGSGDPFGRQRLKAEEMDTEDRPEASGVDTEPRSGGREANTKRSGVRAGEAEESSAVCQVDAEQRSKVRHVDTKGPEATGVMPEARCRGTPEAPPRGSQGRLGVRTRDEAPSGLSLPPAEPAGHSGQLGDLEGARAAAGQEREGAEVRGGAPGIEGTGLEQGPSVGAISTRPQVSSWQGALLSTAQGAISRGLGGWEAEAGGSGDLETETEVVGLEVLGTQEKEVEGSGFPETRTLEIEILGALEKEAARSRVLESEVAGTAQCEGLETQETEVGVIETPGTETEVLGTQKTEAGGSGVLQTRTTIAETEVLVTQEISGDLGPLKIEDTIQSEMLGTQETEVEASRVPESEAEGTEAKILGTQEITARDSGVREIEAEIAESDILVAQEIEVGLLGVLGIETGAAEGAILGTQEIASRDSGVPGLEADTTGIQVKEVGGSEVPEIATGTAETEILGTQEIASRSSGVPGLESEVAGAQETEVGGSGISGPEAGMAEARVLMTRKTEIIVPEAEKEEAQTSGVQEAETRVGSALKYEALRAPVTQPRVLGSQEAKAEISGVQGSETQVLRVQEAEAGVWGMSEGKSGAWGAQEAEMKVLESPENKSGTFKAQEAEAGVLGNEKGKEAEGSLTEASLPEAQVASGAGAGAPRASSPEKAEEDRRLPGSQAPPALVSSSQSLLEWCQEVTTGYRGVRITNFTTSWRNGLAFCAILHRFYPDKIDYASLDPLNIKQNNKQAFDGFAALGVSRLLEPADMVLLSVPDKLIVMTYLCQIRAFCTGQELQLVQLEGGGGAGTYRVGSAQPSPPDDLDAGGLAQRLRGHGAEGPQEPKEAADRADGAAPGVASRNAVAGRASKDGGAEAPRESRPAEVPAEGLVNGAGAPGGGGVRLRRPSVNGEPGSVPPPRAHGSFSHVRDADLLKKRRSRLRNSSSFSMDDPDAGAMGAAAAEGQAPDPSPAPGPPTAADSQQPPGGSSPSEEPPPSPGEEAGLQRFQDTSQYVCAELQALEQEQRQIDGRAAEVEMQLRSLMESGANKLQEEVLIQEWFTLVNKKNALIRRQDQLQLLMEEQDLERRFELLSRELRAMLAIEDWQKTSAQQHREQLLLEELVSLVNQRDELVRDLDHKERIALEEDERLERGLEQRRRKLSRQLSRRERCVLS
active: [12] -0.307
inactive: [1] 0 | [2] -0.02 | [3] -0.003 | [4] -0.043 | [5] 0.011 | [6] 0.034 | [7] 0.007 | [8] 0.025 | [9] 0.026 | [10] 0.016 | [11] -0.035 | [13] 0.091 | [14] 0.072 | [15] 0.012 | [16] -0.055 | [17] 0.029 | [18] 0.094 | [19] 0.077 | [20] 0.101

EIF4G1 isoform 8 (UniProt Q04637)
inactive: [1] -0.028 | [2] -0.011 | [3] 0.004 | [4] 0.006 | [5] 0.169 | [6] 0.013 | [7] 0.028 | [8] 0.119 | [9] 0.057 | [10] 0.067 | [11] -0.114 | [12] -0.487 | [13] 0.174 | [14] 0.016 | [15] -0.076 | [16] 0.005 | [17] 0.031 | [18] 0.047 | [19] 0.181 | [20] -0.425

CUEDC2 (UniProt Q9H467)
inactive: [1] -0.03 | [2] -0.043 | [3] -0.001 | [4] -0.153 | [5] -0.019 | [6] 0.009 | [7] 0.032 | [8] -0.01 | [9] 0.055 | [10] 0.091 | [11] -0.044 | [12] -0.133 | [13] 0.033 | [14] 0.118 | [15] -0.01 | [16] -0.001 | [17] -0.01 | [18] 0.105 | [19] -0.038 | [20] -0.067

CTU1 (UniProt Q7Z7A3)
Chain of UniProt Q7Z7A3 (Q7Z7A3 whole entry, looked up): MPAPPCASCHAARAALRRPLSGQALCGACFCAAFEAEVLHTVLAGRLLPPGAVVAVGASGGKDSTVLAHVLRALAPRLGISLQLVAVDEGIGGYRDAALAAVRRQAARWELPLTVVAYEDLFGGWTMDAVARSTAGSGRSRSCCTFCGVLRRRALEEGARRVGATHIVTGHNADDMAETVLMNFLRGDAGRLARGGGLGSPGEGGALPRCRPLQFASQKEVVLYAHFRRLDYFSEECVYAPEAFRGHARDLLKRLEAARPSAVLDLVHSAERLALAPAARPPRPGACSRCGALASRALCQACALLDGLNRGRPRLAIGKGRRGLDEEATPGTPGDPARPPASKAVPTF
inactive: [1] 0.011 | [2] -0.023 | [3] 0.061 | [4] 0.059 | [5] -0.022 | [6] 0.065 | [7] 0.034 | [8] -0.035 | [9] 0.043 | [10] 0 | [11] -0.052 | [12] -0.117 | [13] 0.026 | [14] 0.045 | [15] -0.017 | [16] -0.057 | [17] 0.065 | [18] 0.055 | [19] -0.098
active: [20] -0.233
